# Reference: PubChem BioAssay (EPA / NIEHS)
# Inconclusive results are not listed. The source made the active and inactive calls. How the source made its calls, unless noted: active means hit-call score of the fitted dose curve at least 0.9, where 1 is the maximum; inactive means score below 0.9.
# Experiments:
# [1] = IUF_NPC2c_oligodendrocyte_migration_120hr: Leibniz Research Institute for Environmental Medicine (IUF) 120-hour Neural Progenitor Cell Migration Assay for Oligodendrocyte Migration (NPC2c) (AID 2284297);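 further: O4-positive oligodendrocyte migration distance divided by radial glia migration distance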
# Method in brief: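 Exposure runs 5 days from differentiation onset at 37C, seven concentrations plus solvent control, DMSO at most 0.1%, applied to primary hNPC spheres on laminin. After fixation, O4 immunostaining gives oligodendrocyte distance from the sphere core, relative to radial glia migration.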
# [2] = IUF_NPC2a_radial_glia_migration_120hr: Leibniz Research Institute for Environmental Medicine (IUF) 120-hour Neural Progenitor Cell Migration Assay for Radial Glia Migration (NPC2a) (AID 2284298)
# Method in brief: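 Migration distance in um, sphere core edge to migration-area edge, derived by nuclei-density algorithm from Hoechst images after 120 h compound exposure. Primary hNPC spheres differentiated on poly-D-lysine/laminin in N2 medium, 37C; medium half-replaced day 3.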
# [3] = IUF_NPC2a_radial_glia_migration_72hr: Leibniz Research Institute for Environmental Medicine (IUF) 72-hour Neural Progenitor Cell Migration Assay for Radial Glia Migration (NPC2a) (AID 2284299)
# Method in brief: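 Primary hNPC spheres, fetal brain GW 16-19, on PDL/laminin; DMEM/F12 3:1 + 1% N2. Compound dosed day 0, 7 conc. + SC, half-medium refresh day 3. 72 h brightfield, migration distance core-to-front (um), 4 directions averaged.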
# [4] = IUF_NPC2b_neuronal_migration_120hr: Leibniz Research Institute for Environmental Medicine (IUF) 120-hour Neural Progenitor Cell Migration Assay for Neuron Migration (NPC2b) (AID 2284300)
# Method in brief: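 TUBB3-positive neurons are imaged after 120 h of differentiation, and their mean distance from the sphere edge is normalised to radial glia migration. Single 0.3 mm fetal hNPC spheres on poly-D-lysine/laminin received 7 compound concentrations, ≤0.1% DMSO, refreshed at day 3.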
# [5] = IUF_NPC3_neuronal_differentiation_120hr: Leibniz Research Institute for Environmental Medicine (IUF) 120-hour Neuronal Differentiation Assay (NPC3) (AID 2284301)
# Method in brief: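 Primary human fetal neural progenitor spheres (GW 16-19, 0.3 mm) plated on poly-D-lysine/laminin in N2 medium, exposed from day 0 for 120 h with half-medium refresh at day 3. TUBB3+ cells as percent of Hoechst nuclei in migration area; DMSO baseline.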
# [6] = IUF_NPC4_neurite_length_120hr: Leibniz Research Institute for Environmental Medicine (IUF) 120-hour Neuronal Morphology Assay for Neurite Length (NPC4) (AID 2284302)
# Method in brief: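 Human fetal cortex (GW 16-19) neural progenitor spheres, 0.3 mm, were plated on poly-D-lysine/laminin in N2 differentiation medium and exposed from day 0 for 120 h, half-feeding at day 3. Mean TUBB3+ neurite length (µm) came from skeletonized images, relative to DMSO.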
# [7] = IUF_NPC5_oligodendrocyte_differentiation_120hr: Leibniz Research Institute for Environmental Medicine (IUF) 120-hour Oligodendrocyte Differentiation Assay (NPC5) (AID 2284304; active means hit-call score of the fitted dose curve at least 0.9, where 1 is the maximum;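 further: primary human fetal neural progenitor spheres plated to migrate and differentiate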)
# Method in brief: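 Oligodendrocyte differentiation scored as O4-positive cells, found by CNN image analysis, as percent of Hoechst-stained nuclei in the migration area. Scoring followed 5 days of exposure of plated hNPC neurospheres differentiating in DMEM/F12 N2 medium at 37C, with compound refreshed at day 3.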
# [8] = IUF_NPC4_neurite_area_120hr: Leibniz Research Institute for Environmental Medicine (IUF) 120-hour Neuronal Morphology Assay for Neurite Area (NPC4) (AID 2284305; active means hit-call score of the fitted dose curve at least 0.9, where 1 is the maximum)
# Method in brief: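 Human fetal cortex-derived neural progenitor spheres (0.3 mm, GW 16-19) plated on poly-D-lysine/laminin in N2 differentiation medium and exposed from day 0 for 120 h across 7 concentrations plus solvent control. Neurite area is mean pixel area per TUBB3-positive neuron via skeletonization, analysed relative to DMSO.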
# [9] = IUF_NPC2-5_cytotoxicity_72hr: Cytotoxicity Assessment at 72 hours in the Leibniz Research Institute for Environmental Medicine (IUF) Neural Progenitor Cell Migration and Differentiation Assay for Cytotoxicity (NPC2-5) (AID 2284306; active means hit-call score of the fitted dose curve at least 0.9, where 1 is the maximum;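 further: LDH release into supernatant measured by resorufin fluorescence marking membrane damage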)
# Method in brief: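 Human fetal (GW 16-19) neural progenitor spheres, 0.3 mm, plated on poly-D-lysine/laminin in N2 differentiation medium and exposed from day 0 to 7 concentrations plus solvent control (DMSO ≤0.1%). LDH-dependent resazurin-to-resorufin fluorescence in supernatant at 72 h.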
# [10] = IUF_NPC2-5_cytotoxicity_120hr: Cytotoxicity Assessment at 120 hours in the Leibniz Research Institute for Environmental Medicine (IUF) Neural Progenitor Cell Migration and Differentiation Assay (NPC2-5) (AID 2284307; active means hit-call score of the fitted dose curve at least 0.9, where 1 is the maximum;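 on AC50: LDH released into supernatant as membrane damage marker via resorufin fluorescence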)
# Method in brief: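 Membrane-integrity loss measured as LDH activity in medium supernatant via resazurin-to-resorufin fluorescence after 120 h exposure. hNPC spheres from GW 16-19 fetal cortex differentiated on poly-D-lysine/laminin, 37C, medium half-refreshed day 3; seven concentrations, DMSO max 0.1%.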
# [11] = IUF_NPC2-5_cell_number_120hr: Cell Number Assessment at 120 hours in the Leibniz Research Institute for Environmental Medicine (IUF) Neural Progenitor Cell Migration and Differentiation Assay (NPC2-5) (AID 2284308);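 further: count of Hoechst-stained nuclei in migration zone around plated human neural progenitor spheres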
# Method in brief: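 Counting of all Hoechst-stained nuclei in the migration area at 120 h, versus DMSO control. Primary hNPC spheres differentiated on poly-D-lysine/laminin in N2 medium at 37C, dosed from day 0 (7 concentrations, DMSO ≤0.1%), half-refed day 3.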
# [12] = IUF_NPC2-5_viability_120hr: Viability Assessment at 120 hours in the Leibniz Research Institute for Environmental Medicine (IUF) Neural Progenitor Cell Migration and Differentiation Assay (NPC2-5) (AID 2284312)
# Method in brief: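 Human fetal (GW 16-19) neural progenitor spheres of 0.3 mm were plated on poly-D-lysine/laminin in N2 differentiation medium and exposed from day 0 for 120 h, with half-medium refresh at day 3. Viability was read as alamar blue resazurin-to-resorufin fluorescence against DMSO.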
# [13] = VALA_TUBHUV_Agonist_CellCount: Viability Assessment in the VALA Sciences human Umbilical Vein Endothelial Tubule Formation (TUBHUV) Agonism Assay (AID 2284309; active means hit-call score of the fitted dose curve at least 0.9, where 1 is the maximum)
# Method in brief: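 HUVEC co-cultured 1:3 with HDF for 3 days in 10 ng/ml VEGF, then compounds added in VEGF medium for a further 3 days (72 h). Nuclear-stain/CD31 imaging cell count. Positive-direction fit versus 0.1% DMSO vehicle.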
# [14] = CCTE_Mundy_HCI_Cortical_NOG_NeuronCount: CCTE's Neurite Outgrowth Assay in rat cortical cells for Neuron Count, Mundy Lab (AID 2284236; active means hit-call score of the fitted dose curve at least 0.9, where 1 is the maximum;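 further: neurons counted by imaging betaIII-tubulin and Hoechst stained cortical cells; cells exposed to compound for about 48 hours before fixation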)
# Method in brief: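 Read-out: neuron number by high-content imaging of betaIII-tubulin (Alexa Fluor-488) and Hoechst-labelled rat primary cortical cells.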
# [15] = CCTE_Mundy_HCI_Cortical_NOG_BPCount: CCTE's Neurite Outgrowth Assay in rat cortical cells for Branch Point Count, Mundy Lab (AID 2284237);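 on AC50: branch points counted about two days after chemical exposure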
# Method in brief: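 Measured 50.33 h after dosing, this morphology endpoint uses rat primary cortical cultures labelled for betaIII-tubulin. Branch points are quantified by high-content imaging, with DMSO as negative control and baseline.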
# [16] = CCTE_Mundy_HCI_hNP1_Casp3_7: CCTE's Caspase-Glo 3/7 Assay in human neuroprogenitor cells for Apoptosis, Mundy Lab (AID 2284240)
# Method in brief: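 Neuroepithelial-lineage stem cells from WA09 embryonic cells were treated with chemicals after 40–44 h of culture. Twenty-four hours later, caspase-3/7 activation was detected luminescently after a 30 min room-temperature reagent step, with DMSO as baseline.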
# [17] = CCTE_Mundy_HCI_hNP1_CellTiter: CCTE's Cell Titer-Glo 2 Assay in human neuroprogenitor cells for Viability, Mundy Lab (AID 2284241; active means hit-call score of the fitted dose curve at least 0.9, where 1 is the maximum;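 on AC50: a hit is a drop in ATP luminescence versus DMSO meaning reduced viability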)
# Method in brief: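 Measures ATP content in human neural progenitors derived from WA09 embryonic cells. Read-out at 26.5 hours after dosing, with DMSO serving as the negative control and baseline.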
# [18] = TAMU_PeakParms_SingleDonor1434_QT: Texas A&M University (TAMU) 1.5-hr Human Induced Pluripotent Stem Cell (iPSC)-derived Cardiomyocytes Calcium (Ca+2) Flux Assay for Cardiotoxicity: QT (decay-rise ratio) (AID 2284235; active means hit-call score of the fitted dose curve at least 0.9, where 1 is the maximum)
# Method in brief: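 iPSC-derived cardiomyocytes (single donor 1434) dosed at 0.2, 1, 10, 100 uM final in 0.5% DMSO, 90 min at 37C. Ca2+ flux fluorescence decay/rise ratio; EC05 (5% increase versus DMSO) as POD, excluding beat-arrest and severe-notch data.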
# [19] = CCTE_Mundy_HCI_Cortical_Synap_Neur_Matur_NeuronCount: CCTE's Synaptogenesis and Neurite Maturation Assay in rat cortical cells for Neuron Count, Mundy Lab (AID 2284242; active means hit-call score of the fitted dose curve at least 0.9, where 1 is the maximum;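 on AC50: hits reduce neuron count versus DMSO baseline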)
# Method in brief: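 Neuron number was scored by automated high-content imaging of Hoechst- and MAP2-labelled rat primary cortical cells. Glial growth was arrested with AraC at DIV 5, compounds were applied from DIV 7, and cultures ended at DIV 12.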
# [20] = VALA_TUBHUV_Antagonist_CellCount: Viability Assessment in the VALA Sciences human Umbilical Vein Endothelial Tubule Formation (TUBHUV) Antagonism Assay (AID 2284310; active means hit-call score of the fitted dose curve at least 0.9, where 1 is the maximum)
# Method in brief: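 HUVEC co-cultured with HDF (1:3) 3 days in 10 ng/ml VEGF, then 3 days with compounds in VEGF medium. Fixed, nuclear stain and CD31 immunofluorescence, imaged; cell counts fitted versus 0.1% DMSO, loss of signal read as lower viability.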
smiles,measurement,setting,value
CC(C)(c1cc(Br)c(O)c(Br)c1)c1cc(Br)c(O)c(Br)c1,AC50,[1],3.61 µM (active)
same,AC50,[2],3.14 µM (active)
same,AC50,[3],3.76 µM (active)
same,AC50,[4],5.12 µM (active)
same,AC50,[5],5.06 µM (active)
same,AC50,[6],3.33 µM (active)
same,AC50,[7],0.628 µM (active)
same,AC50,[8],5.13 µM (active)
same,AC50,[9],4.45 µM (active)
same,AC50,[10],3.04 µM (active)
same,AC50,[11],2.79 µM (active)
same,AC50,[12],2.94 µM (active)
CCCCCCCCOC(=O)c1cc(O)c(O)c(O)c1,AC50,[13],76.4 µM (active)
O=C1O[C@H]([C@@H](O)CO)C(O)=C1O,outcome,[14],inactive
same,outcome,[15],inactive
same,outcome,[16],inactive
same,outcome,[17],inactive
same,outcome,[1],inactive
same,outcome,[2],inactive
same,outcome,[3],inactive
same,outcome,[4],inactive
same,outcome,[5],inactive
same,outcome,[6],inactive
same,outcome,[8],inactive
same,outcome,[9],inactive
same,outcome,[10],inactive
same,outcome,[11],inactive
same,outcome,[12],inactive
CN(C)c1ccc(C(=C2C=CC(=[N+](C)C)C=C2)c2ccc(N(C)C)cc2)cc1,AC50,[18],0.352 µM (active)
Oc1ccccc1,outcome,[15],inactive
same,outcome,[16],inactive
same,outcome,[17],inactive
CN1C(=O)CC[C@H]1c1cccnc1,outcome,[15],inactive
same,outcome,[16],inactive
same,outcome,[17],inactive
same,outcome,[19],inactive
c1ccc2ccccc2c1,outcome,[18],inactive
CC/C(=C(/CC)c1ccc(O)cc1)c1ccc(O)cc1,outcome,[18],inactive
same,AC50,[14],28.9 µM (active)
same,AC50,[15],12.8 µM (active)
same,AC50,[16],26.5 µM (active)
same,AC50,[17],29.7 µM (active)
same,AC50,[19],14 µM (active)
CCCOC(=O)c1cc(O)c(O)c(O)c1,AC50,[18],22.1 µM (active)
O=C(Nc1ccc(Cl)cc1)Nc1ccc(Cl)c(Cl)c1,outcome,[13],inactive
same,outcome,[20],inactive
